# This excerpt belongs to a sample that is enriched for hits.
# RT RNaseH block – blocks HIV-1 RNase H cleavage of RNA/DNA duplex | RT-RNase H RNA/DNA duplex cleavage, fluorescence | inhibition, % at 10 µM | P04585 | 65,000 compounds, 1.9% hits; in the data active = inhibition above about 50%
# Active calls of the source: *.
SMILES,RT RNaseH block
Cc1ccccc1S(=O)(=O)Nc1nc2ccccc2nc1N1CCOCC1,3
COC(=O)c1ccccc1NC(=O)CN(C)S(=O)(=O)c1cc(C)ccc1OC,1
O=C(Cn1cc2c(n1)CCCC2)NC1CCN(Cc2ccccc2)CC1,-6
CCOC(=O)C(O)(CCC(O)(C(=O)OCC)C(=O)OCC)C(=O)OCC,-3
COc1ccc(NC(=O)CN2C(=O)CC(C)(C)S(=O)(=O)c3ccccc32)cc1,-8
CCOC(=O)C1CCN(C(=O)C2CC(=O)N(c3ccc(C)cc3)C2)CC1 (configuration not stated),-1
COc1ccc(-c2cc3c(=O)n(CC(=O)NC4CCN(Cc5ccccc5)CC4)ncn3n2)cc1,64*
C=CCn1c(SCc2c(C)noc2C)nnc1C1COc2ccccc2O1 (configuration not stated),-19
COC(=O)c1c(NC(=O)CN2CCCC(C)C2)c2c(C)cccc2n1C (configuration not stated),0
CCn1c(O)c(C=Nc2ccccc2)oc1=S,54*
COc1ccc(/C(O)=C2/C(=O)C(=O)N(CCCN(C)C)C2c2cccc(Cl)c2)cc1OC (configuration not stated),-9
COC(=O)c1ccc(CSc2nnc(-c3ccncc3)o2)o1,-9
CCN(CC)c1nc(C)c2c(c1C#N)CC(C)(C)OC2,-8
COc1ccccc1C(=O)N(Cc1nc(-c2ccc(Cl)cc2)no1)C(C)C,-19
CCOC(=O)N1CCN(c2ncnc3c2cnn3-c2ccc(Cl)cc2)CC1,69*
Cc1cc(C)c(Cn2c(=O)n(CCCC(=O)NCc3ccco3)c(=O)c3ccccc32)c(C)c1,80*
COc1cccc(-c2cc(C(=O)Nc3ccccc3SC)no2)c1,9
COc1ccc(-c2nn(C)c(=O)c3ccccc23)cc1CNC(=O)CN1CCOCC1,-14
O=C1c2ccccc2S(=O)(=O)N1CCOc1ccc(F)cc1,-25
O=C(NCN1C(=O)C2C3C=CC(C3)C2C1=O)Nc1nccs1 (configuration not stated),55*
CC(=O)C1=C(c2ccccc2)NC(=O)NC1c1ccccc1OCC#N (configuration not stated),-6
CCOCCOCN(C#N)c1nc(OC)nc(N(C)C)n1,-1
O=C(CSc1nnc(-c2ccco2)n1Cc1ccccc1)c1ccc(F)cc1,-71
COc1ccc(OC)c(S(=O)(=O)Nc2ccc(C(N)=O)cc2)c1,-8
Cc1cc(NC(=O)CSc2ncnc3sc4c(c23)CCC(C)C4)no1 (configuration not stated),84*
SMILES,RT RNaseH block
Clc1ccc(CSc2nnc(-c3ccccn3)n2Cc2ccco2)c(Cl)c1,-11
Cc1cc(C)n2nc(C(=O)NCc3ccccc3)cc2n1,88*
NC(=O)c1c(-c2cccs2)csc1N,80*
CC1(C)Cc2c(C#N)c(N3CCN(C(=O)c4ccccc4)CC3)nc(-c3ccco3)c2CS1,56*
CCOC(=O)c1cnc(SCc2nc(N)nc(Nc3ccc(C)cc3)n2)nc1N,-21
CCOC(=O)c1ccccc1NC(=O)Cn1cnc2c(cnn2-c2ccccc2)c1=O,-14
COc1ccc(CN(Cc2ccccn2)C(=O)CN2C(=O)C(C)Oc3ccccc32)cc1 (configuration not stated),-6
O=P1(c2ccccc2)C=Cn2c1cc1c2CCCC1 (configuration not stated),3
CCOc1ccc(C(=O)Nc2c(C(N)=O)oc3ccccc23)cc1,-24
Brc1ccccc1-c1nnc2sc(Cc3ccccc3)nn12,-108
COc1ccc(N=c2oc3c(OC)cccc3cc2C(=O)NCc2ccco2)c(OC)c1,34
COc1ccc(NC(=O)c2[nH]c(C)c(C(C)=O)c2C)cc1Cl,-2
Cc1cc(C)cc(N2C(=O)C3C4C=CC(C4)C3C2=O)c1 (configuration not stated),-8
COc1ccc(OCc2nn3c(Cn4cnc5ccccc54)nnc3s2)cc1,-24
COc1ccc2cc(CCNC(=O)c3c(-c4ccccc4Cl)noc3C)c(=O)[nH]c2c1,-19
COc1ccccc1NC(=O)Cn1cnc2c(cnn2-c2ccccc2)c1=O,-6
COc1cccc(NC(=O)c2cn(C)c(=O)c3cc(OC)c(OC)cc23)c1,-13
NC(=O)CN1C(=O)C2C3C=CC(C3)C2C1=O (configuration not stated),-8
Cc1ccc2oc(=O)c3cc(C(=O)N4CCN(C(=O)c5ccco5)CC4)sc3c2c1,-19
COc1cc(OC)cc(C(=O)Nc2cccc(N3CCCC3)c2)c1,2
COc1ccc(C2c3c(oc4ccccc4c3=O)C(=O)N2c2ccccn2)cc1OC (configuration not stated),-2
CCC(c1nnc(SCC(=O)NCCc2ccc(Cl)cc2Cl)o1)N(C)C (configuration not stated),51*
CCn1c(N)c(C(=O)NCC2CCCO2)sc1=S (configuration not stated),-3
COC(=O)c1c(-c2ccccc2)csc1NC(=O)c1ccco1,1
c1cc(-c2nc3cc(Oc4ccc5oc(-c6ccncc6)nc5c4)ccc3o2)ccn1,-9
Cc1noc(C)c1CSc1nnc(-c2ccccc2)n1Cc1ccco1,-30
